Assay outcomes (PubChem)
Sampled rows, rich in hits. Any-hit rate of the full collection: about 4.8%.
SMARCA2 act – SMARCA2 function activation, primary screen; MG213 cells, MMTV-luciferase reporter, dexamethasone, overnight; activation, % at 9.1 µM; 370,000 compounds, 1% hits; in the data active means activation above about 7.8%;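 further: 0% = vehicle wells and 100% = reference activator wells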
ssDAF-12 act – activates DAF-12 receptor from parasite S. stercoralis; HEK293 ssDAF-12/GRIP1 lit1-tk-luc reporter, luminescence; % of 3 µM dafachronic acid response; activation, % at 6.8 µM; 370,000 compounds, 1% hits;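 active means activation above the mean over all tested compounds plus 3 SD, cut at about 0.9% in these data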;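 further: 0% = DMSO-only wells and 100% = 3 µM delta7-dafachronic acid wells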
hcDAF12 agonist – activates DAF-12 receptor from parasite H. contortus | 370,000 compounds, 1.4% hits | HEK293 hcDAF-12 lit1-tk-luc reporter, luminescence; 0% DMSO, 100% Δ7-dafachronic acid | activation, % at 6.8 µM;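 active means activation above the mean of all tested compounds plus 3 SD, cut at about 5.5% in these data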;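 further: 100% = response to 3 µM Δ7-dafachronic acid high control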
DAX1 inh-1 – NR0B1 (DAX1) inhibition; P51843; HEK293 Gal4-DAX1 luciferase reporter, luminescence; inhibition, % at 6.75 µM; 340,000 compounds, 0.99% hits; AID 504766;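 active means inhibition above the mean over all tested compounds plus 3 SD, cut at about 4.2% in these data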;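 further: 0% = DAX1-transfected cells with DMSO and 100% = empty-vector control cells with DMSO; inhibition shows as a rise in luminescence from relieved DAX1 repression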
Target sequence (P51843 207-470 limits assumed): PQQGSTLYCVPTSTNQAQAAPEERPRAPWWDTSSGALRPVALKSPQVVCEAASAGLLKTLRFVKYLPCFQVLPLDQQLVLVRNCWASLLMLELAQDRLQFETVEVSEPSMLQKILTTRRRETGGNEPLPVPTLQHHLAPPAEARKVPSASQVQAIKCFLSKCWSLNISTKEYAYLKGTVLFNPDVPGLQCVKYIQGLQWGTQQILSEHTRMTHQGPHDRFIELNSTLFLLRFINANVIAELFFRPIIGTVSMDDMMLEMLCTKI
DAX1 inh-2 – DAX1 (NR0B1) inhibition, primary screen. 370,000 compounds, 1.1% hits. AID 652010. HEK293T StAR-luciferase reporter, SF-1/DAX-1 repression relief. inhibition, % at 6.8 µM;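 active means inhibition above the mean over all tested compounds plus 3 SD, cut at about 3.6% in these data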;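 further: 0% = DAX-1 cells with DMSO and 100% = cells lacking DAX-1 with DMSO; higher inhibition means more luminescence from relief of DAX-1 repression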
hgDAF12 agonist – hgDAF-12 agonism, primary luciferase screen | HEK293 GAL4-hgDAF12 UAS-luciferase reporter, agonist luminescence; normalized to butyrate control | activation, % at 6.8 µM | 370,000 compounds, 1.8% hits;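 active means activation above a cutoff set at the mean of all screened compounds plus 3 SD, cut at about 10% in these data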;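 further: 0% = DMSO wells and 100% = sodium butyrate wells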
LXRb hcDAF ctr – LXR-beta agonism as hcDAF-12 counter-screen; activation, % at 6.8 µM; shares compounds with hcDAF12 agonist; 3,400 tested, under 10 active; HEK293 Gal4-LXR tk-luc reporter, luminescence, 24 h; normalized: DMSO 0%, positive control 100%;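 active means mean percent activation of the reporter above a cutoff set as the average over tested compounds plus their standard deviation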
hcDAF12 conf – confirmation of H. contortus DAF-12 agonists; HEK293 hcDAF-12 lit1-tk-luc reporter, luminescence; % of Δ7-dafachronic acid response; shares compounds with hcDAF12 agonist; AID 743032; activation, % at 6.8 µM; 3,400 compounds, 61% hits;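 active means mean activation across triplicate tests above the threshold derived from the earlier primary screen, cut at about 5.5% in these data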;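 further: 0% = DMSO only wells and 100% = 3 µM Δ7-dafachronic acid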
The depositor's hits bear a star; . = not tested or not shown.

SMILES | SMARCA2 act | ssDAF-12 act | hcDAF12 agonist | DAX1 inh-1 | DAX1 inh-2 | hgDAF12 agonist | LXRb hcDAF ctr | hcDAF12 conf
C=CCOc1c(CNc2cccc(C(=O)O)c2)cccc1OC | 2 | 0 | 7.3* | 1 | 3 | 9 | 0 | 3
CCc1sc(C(=O)NCc2ccco2)cc1Br | -1 | -1 | -3 | 2 | -1 | -5 | . | .
NC(=O)c1ccccc1N/C=C/C(=O)c1cccs1 | -1 | 1 | 8.3* | 2 | 3 | 10 | 2 | 5.6*
COc1ccc(C(=O)N/N=C/c2ccccn2)cc1OC | 3 | -1 | -1 | 1 | 0 | 1 | . | .
CN(/N=C\c1ccc(O)c(O)c1)c1nc(-c2ccccc2)cc(-c2ccccc2)n1 | 2 | -1 | 4 | 0 | -1 | -1 | . | .
c1cnc2c(OCc3nc4ccccc4[nH]3)cccc2c1 | 7 | 1.2* | 11* | 2 | 2 | 8 | 1 | 9.6*
Cc1noc(C)c1C(=O)Nc1ccc(-c2nnc3n2CCCCC3)cc1 | -1 | -1 | -2 | 0 | -2 | 0 | . | .
Clc1ccc(-c2nc3ccccn3c2CN2CCCCC2)cc1 | -4 | -3 | -5 | -2 | -2 | -9 | . | .
COc1ccccc1C(=O)Nc1cc(Cl)ccc1O | 1 | 0 | 9.8* | 0 | 0 | 3 | 0 | 5.8*
O=C(c1ccc(Cl)cc1)N1CCCCC(Sc2nnc(-c3ccc4c(c3)OCO4)o2)C1=O (stereo not given) | 4 | 1 | 6.9* | -2 | 4.2* | 10* | 0 | 2
COc1ccc(S(=O)(=O)N2CCC(c3nc4ccccc4o3)CC2)c(OC)c1 | -6 | -1 | -3 | . | -1 | 0 | . | .
CC(C)(C)C(=O)Nc1nc(-c2ccccc2)ns1 | 1 | 0 | 4 | 1 | 3 | 6 | . | .
COc1ccc(/C=N/N2C(C)CCCC2C)cc1O (stereo not given) | 3 | 0.9* | 8.1* | 0 | 1 | 2 | 0 | 7.4*
CCOC(=O)c1sc(=NC(=O)c2ccc(Cl)s2)n(C)c1C | -1 | 0 | 6.7* | 3 | 2 | 8 | 2 | 15*
Cc1ccc(NC(=O)c2ccc3ccccc3n2)cc1S(=O)(=O)N(C)C | 3 | 0 | 3 | 1 | 1 | 5 | . | .
Clc1cccc(Nc2nc(-c3cccnc3)cs2)c1 | 6 | 1.8* | 8.9* | 5.4* | 1 | 11* | 1 | 11*
COC(=O)C1C(=O)c2c([nH]c(C(=O)OCCOC(C)C)c2C)CC1C (stereo not given) | 3 | -1 | 0 | . | 0 | 4 | . | .
Clc1ccc(/C=N/Nc2nnc(Cl)c3ccccc23)cc1 | 4 | 1.6* | 7.0* | 0 | 1 | 6 | 1 | 8.7*
CN(C)S(=O)(=O)c1ccc(C(=O)NCC(=O)Nc2ccc(F)c(F)c2)cc1 | -1 | -1 | 6.8* | 0 | 0 | -1 | 0 | 1
NNc1nc(-c2ccccc2)nc2sc3c(c12)CCCC3 | 1 | 1 | 7.8* | 3 | 2 | 3 | 2 | 19*
CCN(CC(=O)NCc1ccc(Cl)cc1)C(=O)COc1cccc(C(F)(F)F)c1 | -2 | -1 | -1 | -2 | 0 | -1 | . | .
Cn1c(C(C#N)C(=O)c2ccco2)nc2ccccc21 (stereo not given) | 3 | 1 | 7.2* | 1 | 2 | 4 | 0 | 9.6*
CCOC(=O)c1n[nH]c2ccccc12 | 2 | -2 | 0 | 0 | 0 | 1 | . | .
CCSc1ncnc2c1oc1ccccc12 | -3 | -1 | -2 | 1 | 0 | -1 | . | .
Cc1cc2ccccn2c1C(=O)Nc1ccc(Cl)cc1 | 5 | 0 | 8.8* | 3 | 1 | 10 | 1 | 9.4*
